# Assay results: PubChem BioAssay AID602127 (Broad Institute, 2011)
# Results with a measured potency or affinity are listed apart. Activity calls are given as the source filed them.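 Rule for the calls: active = every repeat test judged active, meaning a falling signal with potency within twice the top valid dose; inconclusive = repeat tests disagree on the call; inactive = every repeat test inactive, including signal moving upward.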
# Target: Cyclin-dependent kinase 2 (Homo sapiens) (UniProt P24941)
# Assay: inhibition of human CDK2/cyclin A – biochemical, cherry-picked samples, selectivity assay for Dyrk1A inhibitor project, dose response (AID 602127)
structure (smiles),measurement,value
COc1ccc2c(c1)[nH]c1c(C)nccc12,outcome,inactive
